These results are taken from PubChem BioAssay (NCATS).

Experiment [1] can be described thus: AP1 Signaling Pathway (AID 357).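 Also: ME-180 reporter cells stimulated with EGF at its EC50 level; % is scaled to controls: 0 for no effect and ±100 for the full control effect.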 To be noted: ME-180 AP-1-bla reporter, EGF-induced, beta-lactamase ratio, 5 h; at 7.69 µM (top of the series) unless noted. The method in brief: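 Modulation of EGF-driven AP-1 transcription was assessed with a beta-lactamase reporter in ME-180 cells. Compound and EC50 EGF were co-incubated 5 hours at 37 °C before 2.5-hour CCF4 loading at room temperature and dual-emission reading.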

For experiment [2], the target named is Cytochrome P450 1A2 (Homo sapiens) (UniProt P05177). The experiment can be described thus: p450-cyp1a2 (AID 410; calls by dose curve; also: potency is read from the fitted curve at half-maximal effect;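 as to activity change, negative = inhibition: -100% = full effect of reference inhibitor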). Summed up: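 20nM CYP1A2, 100uM Luciferin-ME (=Km), 100mM KPO4; cpd 10 min RT; +NADPH regen, 60 min RT; stop/detect 20 min; luminescence. Normalized to furafylline 57 uM = full inhibition.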
A short description of experiment [3]: NFAT Signaling Pathway (AID 444).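 Also: carbachol stimulus at about its EC50 of 1 µM final; % is scaled to controls: 0 for no effect and ±100 for the full control effect.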 Conditions: Jurkat NFAT-bla M1, carbachol, beta-lactamase ratio, 5 h; at 7.69 µM (top of the series) unless noted. The method in brief:
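Read-out: CCF4 FRET ratio (460 nm/530 nm) after 1 h RT dye loading, used for %activity and AC50 from titration series. Cells: Jurkat NFAT-β-lactamase/M1 line, treated with compound plus 1 uM carbachol for 5 h, 37 °C.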

Experiment [4] is described as follows: Stat Signaling Pathway (AID 446).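 Also: ME-180 cervical cancer cells given 40 pM IL-6 alongside compound; SIE-controlled beta-lactamase reporter measured as 460/530 nm FRET emission ratio; % is scaled to controls: 0 for no effect and ±100 for the full control effect.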 Conditions: ME-180 (cervical carcinoma) SIE beta-lactamase reporter, IL-6 stimulated, 5 h; at 7.69 µM (top of the series) unless noted. The method in brief:
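Compound effects on IL-6-induced STAT reporter activity were measured in ME-180 cells. After overnight culture, cells were co-treated with 40 pM IL-6 for 5 hrs before beta-lactamase substrate loading at room temperature.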

In experiment [5] the target is Glucocorticoid receptor (Homo sapiens) (UniProt P04150). The experiment can be described thus: GR-GFP Redistribution (AID 450;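 active = compounds whose dose series gives a full or clear partial fitted curve of increased nuclear translocation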; also: potency is read from the fitted curve at half-maximal effect). To be noted: U2OS GR-GFP nuclear translocation, laser cytometry, 2 h.
The target is the same in experiment [6]. The experiment can be described thus: GR-EFC Redistribution (AID 451; calls by dose curve; also: potency is read from the fitted curve at half-maximal effect). To be noted: CHO-K1 GR-EFC translocation, beta-gal luminescence, 2 h. The method in brief:
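Translocation of GR-ED fusion to nuclear EA restores b-gal, read by luminescence after 1 h room-temperature detection. Engineered CHO-K1 biosensor cells, 1,000/well, exposed 2 h at 37 C to titrations up to 46 uM final.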

The target of experiment [7] is Mitogen-activated protein kinase 10 (Mus musculus) (UniProt Q61831). The experiment can be described thus: JNK3 AlphaScreen Assay (AID 530).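 Also: kinase came from lysate of stimulated human HepG2 cells; signal reports phosphorylation of biotinylated GST-cJun 1-79 at Ser73 with 10 µM ATP; % is scaled to controls: 0 for no effect and ±100 for the full control effect.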 Summed up:
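Kinase buffer: 20 mM Tris-HCl pH 7.6, 10 mM MgCl2, 1 mM DTT, 0.1 mM Na3VO4, 0.01% Tween-20; ATP 10 uM. Substrate biotin-GST-cJun(1-79), enzyme from activated HepG2 lysates. Detection by Ser73 phospho-antibody AlphaScreen.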
(In Alpha technology, singlet oxygen from a donor bead excites a nearby acceptor bead.)

The target of experiment [8] is 3',5'-cyclic-AMP phosphodiesterase 4B (Homo sapiens) (UniProt Q07343). The experiment can be described thus: qHTS Assay for Inhibitors of PDE-IV (AID 607; active = well fitted activation curve with a large enough effect in the main read-out, with a control signal flat, not every such curve was filed as active; also: % of control where 0% means no effect). Summed up:
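ACTOne HEK293 cells carry a modified cAMP-gated CNG channel and express endogenous PDE4; plated 1000 cells/well, compounds up to 22.9 uM final. Membrane-potential dye fluorescence (ex 535/em 590) was read; parental cells received 10 uM forskolin + 100 uM RO 20-1724.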
In general terms: Quantitative high-throughput screening tests each substance at several concentrations.

Experiment [9] deals with Cytochrome P450 2C19 (Homo sapiens) (UniProt P33261). The experiment can be described thus: qHTS Assay for Inhibitors and Substrates of Cytochrome P450 2C19 (AID 899; active = well fitted curve in the direction sought with a large enough effect; an effect the other way counts as inactive or inconclusive; also: potency is read from the fitted curve at half-maximal effect; nearly all actives have a fitted effect of over 60% in size). Summed up:
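5nM enzyme + 10uM Luciferin-H EGE (=KM), 50mM KPO4; cpd pin-transferred, 10 min 37C; NADPH regen, 60 min 37C; stopped w/ luciferin detection reagent, 20 min; luminescence. Normalized to 57uM ketoconazole (AC100).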

The target in experiment [10] is Cytochrome P450 3A4 (Homo sapiens) (UniProt P08684). The experiment can be described thus: qHTS Assay for Activators of Cytochrome P450 3A4 (AID 885; active = well fitted curve in the direction sought with a large enough effect; an effect the other way counts as inactive or inconclusive; also: nearly all actives have a fitted effect of over 65% in size). The method in brief: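 CYP3A4 activity: Luciferin-PPXE O-dealkylation, 25uM substrate, 200mM KPO4, RT throughout. Read-out is luciferase luminescence; higher values reflect activation.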
A short description of experiment [11]: qHTS Assay for Identification of Small Molecule Agonists for Thrombopoietin (TPO) Signaling Pathway (AID 917; active = well fitted curve in the direction sought with a large enough effect; an effect the other way counts as inactive or inconclusive; also: % is scaled to controls: 0 for no effect and ±100 for the full control effect). Summed up:
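First, Ba/F3 cells with human TPO receptor were held overnight without IL-3. Next, compounds and TPO (26 pM final) were added. After 24 hrs at 37 C, luciferase detection reagent was added and luminescence measured following 10 min at room temperature.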

Experiment [12] deals with Muscarinic acetylcholine receptor M1 (Rattus norvegicus) (UniProt P08482). In words: qHTS Assay for Antagonists of Acetylcholine Muscarinic M1 Receptor: Kinetic Measurement of Intracellular Calcium Response (AID 943; active = well fitted curve in the direction sought with a large enough effect; an effect the other way counts as inactive or inconclusive;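 also: Fluo-4 calcium signal as peak divided by basal fluorescence over 4 min; nearly all actives have a fitted effect of over 75% in size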). The method in brief:
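Read-out: peak over basal Fluo-4 fluorescence, kinetic at 1 Hz for 4 min after EC80 carbachol (100 nM final). Rat M1-CHO cells, dye loaded 1 h at 37C, compound added 10 min before agonist.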

Experiment [13] shares this target. The experiment can be described thus: qHTS Assay for Antagonists of Acetylcholine Muscarinic M1 Receptor: Measurement of IP-One Response (AID 944; active = well fitted curve in the direction sought with a large enough effect; an effect the other way counts as inactive or inconclusive; also: nearly all actives have a fitted effect of over 75% in size). Summed up:
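Read-out: HTRF competition between d2-IP1 and Eu-cryptate anti-IP1 antibody, emission 620 and 665 nm. Stimulus was carbachol, EC80 (200 nM), for 30 min in M1-CHO cells (rat receptor), after 10 min compound pre-treatment.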

For experiment [14], the target named is Pyruvate kinase PKM (Homo sapiens) (UniProt P14618). In words: qHTS Assay for Activators of Human Muscle Pyruvate Kinase (AID 954; active = well fitted curve in the direction sought with a large enough effect, not every such curve was filed as active;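 also: 0% = uninhibited enzyme and -100% = no enzyme or full thiadiazolimine inhibition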). The method in brief: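 A coupled luminescent readout tracked ATP made from ADP by purified PKM2. Final conditions included 0.1 nM enzyme, PEP and ADP at 0.5 and 0.1 mM, pH 7.2 imidazole buffer with BSA, and a one-hour room-temperature reaction.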

Experiment [15] addresses Alpha-galactosidase A (Homo sapiens) (UniProt P06280). The experiment can be described thus: Counterscreen for Glucocerebrosidase Inhibitors: qHTS Assay for Human alpha-Galactosidase at pH 4.5 (AID 992; active = well fitted curve in the direction sought with a large enough effect; an effect the other way counts as inactive or inconclusive; also: 0% is about no effect). The method in brief: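 Citrate buffer pH 4.5, Tween-20 0.005%. Enzyme 2 nM, substrate 80 uM, 20 min RT. Stop pH 10. Fluorescence Ex 365/Em 440. AC50 by Hill fit.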
Experiment [16] addresses alpha-glucosidase (Oryza sativa, rice) (UniProt Q653V4). In words: Counterscreen for Glucocerebrosidase Inhibitors: qHTS Assay for Rice alpha-Glucosidase at pH 5.0 (AID 997; active = well fitted curve in the direction sought with a large enough effect; an effect the other way counts as inactive or inconclusive; also: potency is read from the fitted curve at half-maximal effect;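 as to activity change, negative = inhibition: 0% = full activity with enzyme and -100% = basal without enzyme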). The method in brief: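 Endpoint fluorogenic assay at pH 5.0: compounds (0.7 nM to 77 uM) titrated against 4 nM rice enzyme and 400 uM 4-MU-alpha-glucoside for 20 min at room temperature; NaOH/glycine stop, read ex 365/em 440 nm, Hill-fitted AC50.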

In experiment [17] the target is Pyruvate kinase (Leishmania mexicana) (UniProt Q27686). The experiment can be described thus: qHTS Validation Assay for Inhibitors of Leishmania Mexicana Pyruvate Kinase (AID 945; active = well fitted curve in the direction sought with a large enough effect; an effect the other way counts as inactive or inconclusive;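 also: 0% = DMSO only neutral control wells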). Summed up: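 Purified LmPYK (E451W mutant, 0.2 nM) was incubated 1 h at room temperature with 0.5 mM PEP and 0.1 mM ADP in 50 mM imidazole pH 7.2, 50 mM KCl, 7 mM MgCl2; ATP formed was read by PKLight luminescence, normalized to DMSO wells.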

A short description of experiment [18]: qHTS Assay for Identification of Small Molecule Antagonists for NFkB Signaling Pathway (AID 895; active = well fitted inhibition curve with a large enough effect in the signal ratio, with a control signal flat, not every such curve was filed as active; the % refers to the signal ratio; also: % is scaled to controls: 0 for no effect and ±100 for the full control effect). Summed up: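 Beta-lactamase reporter read-out (460 and 530 nm emission ratio, 405 nm excitation, 2 hrs substrate loading RT) after 5 hr stimulation with 10 pM TNF alpha in compound-treated NFkB-bla ME-180 cells in low-serum medium.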

Unmarked numbers belong to inactive results. Inconclusive results are not listed. The source made the active and inactive calls. Unless noted, calls follow the shape of the dose curve; as a rule, active = well fitted curve in either direction with a large enough effect (not every such curve was filed as active); inconclusive = small, poorly fitted or top-dose-only effect, or another doubt; inactive = flat fitted curve, though single readings scatter. Some results are limits rather than exact numbers.

Chain of Alpha-galactosidase A (Homo sapiens) (P06280 whole entry, looked up): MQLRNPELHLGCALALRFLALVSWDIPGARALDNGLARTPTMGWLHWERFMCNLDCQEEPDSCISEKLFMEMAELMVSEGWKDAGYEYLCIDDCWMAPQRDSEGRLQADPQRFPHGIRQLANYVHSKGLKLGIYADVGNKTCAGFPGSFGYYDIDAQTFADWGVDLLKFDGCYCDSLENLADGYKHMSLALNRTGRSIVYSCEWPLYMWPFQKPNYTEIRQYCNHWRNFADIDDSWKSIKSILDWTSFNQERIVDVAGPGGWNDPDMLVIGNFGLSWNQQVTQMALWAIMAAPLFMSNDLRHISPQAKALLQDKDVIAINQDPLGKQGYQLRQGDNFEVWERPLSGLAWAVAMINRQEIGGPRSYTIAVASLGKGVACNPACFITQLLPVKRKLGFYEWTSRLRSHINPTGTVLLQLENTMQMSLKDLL
Chain of Glucocorticoid receptor (Homo sapiens) (P04150 whole entry, looked up): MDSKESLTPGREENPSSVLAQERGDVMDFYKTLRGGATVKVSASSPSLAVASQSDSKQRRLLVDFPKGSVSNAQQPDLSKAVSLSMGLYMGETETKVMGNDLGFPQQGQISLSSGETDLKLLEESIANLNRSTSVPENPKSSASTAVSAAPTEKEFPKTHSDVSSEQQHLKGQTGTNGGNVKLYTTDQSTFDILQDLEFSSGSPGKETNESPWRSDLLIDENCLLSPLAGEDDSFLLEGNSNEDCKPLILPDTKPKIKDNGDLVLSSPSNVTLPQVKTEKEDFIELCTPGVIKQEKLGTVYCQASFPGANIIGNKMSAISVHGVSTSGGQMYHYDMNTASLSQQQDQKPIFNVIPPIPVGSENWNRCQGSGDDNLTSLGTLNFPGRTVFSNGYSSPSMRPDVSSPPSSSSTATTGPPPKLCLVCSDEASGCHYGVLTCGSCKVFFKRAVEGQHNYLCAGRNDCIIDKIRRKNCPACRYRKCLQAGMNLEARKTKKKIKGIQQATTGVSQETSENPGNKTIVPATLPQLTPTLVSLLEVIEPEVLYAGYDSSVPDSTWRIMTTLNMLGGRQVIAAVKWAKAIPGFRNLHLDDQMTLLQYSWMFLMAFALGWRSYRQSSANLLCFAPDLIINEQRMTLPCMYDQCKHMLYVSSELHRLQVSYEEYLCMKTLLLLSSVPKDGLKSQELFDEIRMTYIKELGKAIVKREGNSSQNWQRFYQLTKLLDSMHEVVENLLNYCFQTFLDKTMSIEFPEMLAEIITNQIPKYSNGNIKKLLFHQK
Chain of Muscarinic acetylcholine receptor M1 (Rattus norvegicus) (P08482 whole entry, looked up): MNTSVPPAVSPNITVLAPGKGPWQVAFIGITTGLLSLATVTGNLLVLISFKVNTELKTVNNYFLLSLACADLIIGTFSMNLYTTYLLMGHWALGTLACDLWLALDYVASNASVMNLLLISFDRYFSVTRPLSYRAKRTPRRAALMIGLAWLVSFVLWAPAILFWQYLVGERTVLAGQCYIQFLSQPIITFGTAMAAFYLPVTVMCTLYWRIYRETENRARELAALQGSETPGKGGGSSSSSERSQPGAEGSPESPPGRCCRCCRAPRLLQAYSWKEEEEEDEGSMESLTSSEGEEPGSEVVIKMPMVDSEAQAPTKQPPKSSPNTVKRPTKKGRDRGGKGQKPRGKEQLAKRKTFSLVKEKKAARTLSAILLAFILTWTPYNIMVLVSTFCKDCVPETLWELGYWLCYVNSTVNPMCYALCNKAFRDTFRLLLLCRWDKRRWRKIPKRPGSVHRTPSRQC
Chain of 3',5'-cyclic-AMP phosphodiesterase 4B (Homo sapiens) (Q07343 whole entry, looked up): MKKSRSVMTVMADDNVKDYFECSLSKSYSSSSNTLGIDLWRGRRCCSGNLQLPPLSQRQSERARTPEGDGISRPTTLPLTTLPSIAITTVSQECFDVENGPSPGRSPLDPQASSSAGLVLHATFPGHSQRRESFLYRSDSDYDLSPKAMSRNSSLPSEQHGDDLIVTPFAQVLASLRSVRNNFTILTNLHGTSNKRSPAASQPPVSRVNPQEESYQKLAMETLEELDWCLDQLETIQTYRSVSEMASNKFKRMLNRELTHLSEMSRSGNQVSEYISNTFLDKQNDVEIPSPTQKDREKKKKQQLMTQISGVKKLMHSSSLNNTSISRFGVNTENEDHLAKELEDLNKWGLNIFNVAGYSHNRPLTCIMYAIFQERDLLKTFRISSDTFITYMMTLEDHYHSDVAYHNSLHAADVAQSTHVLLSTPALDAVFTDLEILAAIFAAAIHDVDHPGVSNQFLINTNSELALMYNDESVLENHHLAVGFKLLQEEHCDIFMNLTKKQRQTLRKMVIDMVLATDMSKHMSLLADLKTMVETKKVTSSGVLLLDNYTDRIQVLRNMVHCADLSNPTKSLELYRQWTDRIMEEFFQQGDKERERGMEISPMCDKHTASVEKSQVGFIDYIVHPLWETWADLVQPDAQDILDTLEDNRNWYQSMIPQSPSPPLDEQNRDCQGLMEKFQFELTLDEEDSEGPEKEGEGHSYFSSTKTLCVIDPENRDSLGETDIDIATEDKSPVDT
Chain of Cytochrome P450 1A2 (Homo sapiens) (P05177 whole entry, looked up): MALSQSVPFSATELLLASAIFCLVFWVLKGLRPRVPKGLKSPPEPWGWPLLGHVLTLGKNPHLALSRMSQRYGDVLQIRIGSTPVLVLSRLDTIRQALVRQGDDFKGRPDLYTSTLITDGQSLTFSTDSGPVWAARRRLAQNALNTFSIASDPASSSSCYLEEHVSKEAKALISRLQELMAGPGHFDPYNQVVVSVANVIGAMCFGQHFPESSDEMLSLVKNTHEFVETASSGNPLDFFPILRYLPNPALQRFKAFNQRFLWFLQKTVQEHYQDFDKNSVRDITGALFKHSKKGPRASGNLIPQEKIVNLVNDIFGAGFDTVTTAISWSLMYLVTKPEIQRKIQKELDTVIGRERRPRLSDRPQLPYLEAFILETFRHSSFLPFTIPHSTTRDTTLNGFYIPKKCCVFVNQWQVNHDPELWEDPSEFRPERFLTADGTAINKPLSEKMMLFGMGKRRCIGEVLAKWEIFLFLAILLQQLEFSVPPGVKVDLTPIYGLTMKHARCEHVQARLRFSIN
Chain of Pyruvate kinase PKM (Homo sapiens) (P14618 whole entry, looked up): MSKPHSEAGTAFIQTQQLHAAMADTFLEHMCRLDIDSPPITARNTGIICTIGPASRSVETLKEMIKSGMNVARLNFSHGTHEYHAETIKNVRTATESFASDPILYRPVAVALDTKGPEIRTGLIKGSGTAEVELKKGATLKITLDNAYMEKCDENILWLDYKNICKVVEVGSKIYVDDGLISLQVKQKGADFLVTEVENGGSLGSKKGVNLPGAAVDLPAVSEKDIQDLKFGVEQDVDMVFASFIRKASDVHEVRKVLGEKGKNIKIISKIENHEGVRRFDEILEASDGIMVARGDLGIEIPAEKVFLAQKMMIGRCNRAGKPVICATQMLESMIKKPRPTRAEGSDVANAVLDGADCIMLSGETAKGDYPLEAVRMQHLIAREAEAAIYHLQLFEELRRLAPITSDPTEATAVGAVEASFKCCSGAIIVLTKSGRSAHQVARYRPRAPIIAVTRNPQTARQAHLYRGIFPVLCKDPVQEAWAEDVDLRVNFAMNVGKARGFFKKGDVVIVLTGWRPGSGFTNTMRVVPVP
Chain of Pyruvate kinase (Leishmania mexicana) (Q27686 2-499 E452W): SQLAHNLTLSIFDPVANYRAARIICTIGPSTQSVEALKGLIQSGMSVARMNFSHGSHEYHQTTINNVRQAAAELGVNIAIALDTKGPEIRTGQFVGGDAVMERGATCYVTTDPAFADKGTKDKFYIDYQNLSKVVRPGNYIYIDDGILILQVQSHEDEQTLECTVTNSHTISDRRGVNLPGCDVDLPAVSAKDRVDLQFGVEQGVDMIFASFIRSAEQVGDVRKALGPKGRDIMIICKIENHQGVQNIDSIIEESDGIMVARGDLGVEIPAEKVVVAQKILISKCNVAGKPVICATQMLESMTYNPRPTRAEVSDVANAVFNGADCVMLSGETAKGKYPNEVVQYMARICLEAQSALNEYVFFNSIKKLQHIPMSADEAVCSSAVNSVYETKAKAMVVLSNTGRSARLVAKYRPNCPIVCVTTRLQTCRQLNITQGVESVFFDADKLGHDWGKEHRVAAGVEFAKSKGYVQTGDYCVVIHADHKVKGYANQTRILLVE
Chain of Cytochrome P450 2C19 (Homo sapiens) (P33261 whole entry, looked up): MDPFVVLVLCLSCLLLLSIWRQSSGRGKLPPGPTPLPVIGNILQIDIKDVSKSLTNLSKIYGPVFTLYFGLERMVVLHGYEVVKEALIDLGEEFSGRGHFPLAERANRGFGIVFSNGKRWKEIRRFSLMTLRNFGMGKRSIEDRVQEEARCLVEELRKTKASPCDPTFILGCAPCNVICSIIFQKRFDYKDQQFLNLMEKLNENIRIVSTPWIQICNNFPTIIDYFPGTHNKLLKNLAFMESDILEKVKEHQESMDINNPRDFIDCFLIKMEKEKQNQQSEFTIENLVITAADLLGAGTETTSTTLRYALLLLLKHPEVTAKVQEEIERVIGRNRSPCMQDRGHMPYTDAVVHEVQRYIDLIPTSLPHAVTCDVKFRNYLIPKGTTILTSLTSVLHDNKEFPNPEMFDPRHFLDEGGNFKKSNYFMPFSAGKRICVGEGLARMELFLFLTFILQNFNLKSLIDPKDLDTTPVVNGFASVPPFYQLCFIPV
Chain of Cytochrome P450 3A4 (Homo sapiens) (P08684 whole entry, looked up): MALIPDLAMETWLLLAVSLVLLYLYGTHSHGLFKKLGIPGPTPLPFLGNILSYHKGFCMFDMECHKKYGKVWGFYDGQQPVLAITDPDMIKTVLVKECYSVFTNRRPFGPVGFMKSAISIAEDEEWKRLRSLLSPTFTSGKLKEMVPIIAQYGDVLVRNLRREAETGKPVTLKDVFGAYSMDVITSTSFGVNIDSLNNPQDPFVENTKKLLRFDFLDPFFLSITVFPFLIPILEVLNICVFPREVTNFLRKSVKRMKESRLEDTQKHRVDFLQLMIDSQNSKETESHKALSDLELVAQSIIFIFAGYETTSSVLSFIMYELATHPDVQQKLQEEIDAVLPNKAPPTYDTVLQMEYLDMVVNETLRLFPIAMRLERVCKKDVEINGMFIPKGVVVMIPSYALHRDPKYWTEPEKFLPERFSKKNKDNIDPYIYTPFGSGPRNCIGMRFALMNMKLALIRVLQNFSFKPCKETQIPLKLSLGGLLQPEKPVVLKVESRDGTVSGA

Regarding `CN(Cc1cc(C(C)(C)C)cc(Br)c1O)Cc1cc(C(C)(C)C)cc(Br)c1O`, the figures for the activity change, negative = inhibition in experiment [1] and in experiment [3] were -2.5% and 11.8%, respectively. Moreover, the Potency is 3.16 µM (active) in experiment [2], over 46 µM in [5], over 9.22 µM in experiment [6] and 3.16 µM (active) in experiment [9]. Besides, the activity, negative = inhibition in [4] is 7.17%. Moreover, the Potency result in [7] and in experiment [8] was “inactive” in each case.

As for `N.N.N.N.N.N.N.N.N.N.N.N.N.N.O.O.[Ru].[Ru].[Ru]`, the activity change, negative = inhibition in [1] was 17.6% [at 38 µM]; in experiment [3], -5.33% [at 38 µM]. Also, the Potency entry in [2], in [7], in experiment [8], in experiment [10], in experiment [12] and in [13] was “inactive” in each case. The Potency entry in [16] is “inactive”. The activity, negative = inhibition in experiment [4] is -27% [at 38 µM]. Besides, the Potency in [5] and in [6] was over 46 µM each time. In addition, the result in experiment [11], in experiment [14] and in experiment [15] was inactive.

For `CN(C)C(=O)/N=N\C(=O)N(C)C`, the values for the activity change, negative = inhibition in experiment [1] and in experiment [3] were 9.37% [at 38 µM] and -14.2% [at 38 µM], respectively. Besides, the Potency entry in experiment [2], in experiment [7], in experiment [8], in experiment [12], in experiment [13] and in experiment [16] was “inactive” throughout. In addition, the activity, negative = inhibition in experiment [4] is 5.55% [at 38 µM]. Further, the Potency in [5] and in [6] was over 46 µM throughout. Besides, the compound was called inactive in [17], in [14] and in [15].

For `OC[C@@H]1NC[C@@H](O)[C@@H](O)[C@H]1O`, the activity change, negative = inhibition in [1] is 0.931% [at 38 µM]; in experiment [3] it was 1.96% [at 38 µM]. Besides, the Potency result in experiment [2], in experiment [7], in [8], in experiment [18], in experiment [12] and in experiment [13] was “inactive” in each case. Further, the activity, negative = inhibition in experiment [4] is -28.2% [at 38 µM]. Besides, the Potency in experiment [5] was over 46 µM; in experiment [6], over 46 µM; in experiment [16], 0.0794 µM (active). In addition, the result in experiment [11], in experiment [17], in experiment [14] and in experiment [15] was inactive.

As to `C=C1CC[C@H](O)C/C1=C/C=C1\CCC[C@]2(C)[C@H]1CC[C@H]2[C@@H](C)CCCC(C)C`, the activity change, negative = inhibition in experiment [1] is -6.4% [at 17.2 µM]; in experiment [3], 8.22% [at 17.2 µM]. Moreover, the Potency result in experiment [2], in experiment [7] and in experiment [8] was “inactive” each time. For the same compound, in [4], the activity, negative = inhibition is -9.36% [at 17.2 µM]. In addition, the Potency in [5] and in experiment [6] was over 20.6 µM each time.

On to `O=[N+]([O-])c1ccc(CSc2ncnc3c2ncn3[C@@H]2O[C@@H](CO)[C@@H](O)[C@H]2O)cc1`, for which the figures for the activity change, negative = inhibition in [1] and in experiment [3] were -12.2% [at 38 µM] and 11% [at 38 µM], respectively. The Potency result in experiment [2], in experiment [7], in experiment [8], in [18], in experiment [13] and in [16] was “inactive” each time. In experiment [4], the activity, negative = inhibition was 29.7% [at 38 µM]. Further, the Potency in experiment [5] and in experiment [6] was over 46 µM in each case. Further, the outcome in experiment [11], in experiment [17] and in [15] was inactive.
